Rows were chosen to be rich in hits. Some 2.3% of all compounds tested hit in one or more screens of this group.
LGR2 antag: inhibitors of bursicon-induced LGR2 CRE-luciferase signal, primary screen, cell-based, HEK293, CRE-luciferase reporter, bursicon stimulation; Drosophila bursicon receptor LGR2 (rickets); bursicon-stimulated, 4 h; inhibition, % at 9.99 µM; 380,000 compounds, 0.35% hits; AID 720647, 2013;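 active = drop in luminescence signal, shown as inhibition above about 50% in the replicate tests, limit read from the data, passing the limit was not always enough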;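 note: agonist challenge used bursicon conditioned medium at about half maximal strength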
KKLEB cytotox: cytotoxicity in KKLEB CF airway cells, primary screen, cytotoxicity control for CF NF-kB inhibitor project, cell-based, uHTS, fluorescence assay plates; KKLEB CF airway cells viability, ATPlite luminescence, overnight; hits give low values; cells stimulated with P. aeruginosa culture filtrate; activity change (cytotoxicity), % at 5 µM; 360,000 compounds, 0.36% hits; AID 602141, 2011;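 active = corrected activity change at or below -50% at 5 µM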
CF NFkB inh: inhibitors of PAF-induced NF-kB signaling, primary screen, cell-based, GFP fluorescence, uHTS; AID 588850, 2011; 360,000 compounds, 0.86% hits; KKLEB NF-kB-GFP reporter, GFP fluorescence overnight; inhibition, % at 5 µM;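 active = at least 50% inhibition at 5 µM, scaled per plate between neutral and stimulator controls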;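 note: PAF is a Pseudomonas aeruginosa culture filtrate used as stimulus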
iPSC survival up: enhancers of single-cell hiPSC survival, primary screen, ATPlite luminescence; 100% = ROCK inhibitor wells, 0% = DMSO; survival enhancement, % at 20 µM; 360,000 compounds, 0.044% hits; in the data active = survival enhancement above about 18%;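 note: cells exposed to compounds for 16 hours before the ATP read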
TWEAK Fn14 block: inhibitors of TWEAK-Fn14 signaling, primary screen, luciferase reporter cells, uHTS; inhibition, % at 10 µM; 360,000 compounds, 2% hits; TWEAK-stimulated Fn14 reporter cells, luciferase luminescence, 8 h; in the data active = inhibition above about 50%
HIF-2a block: HIF-2a reporter inhibitors, primary screen, luminescence, 786-0 RCC cells. 786-0 RCC cells HIF-2a reporter, luciferase luminescence, overnight. inhibition, % at 18.8 µM. 360,000 compounds, 0.72% hits. AID 624352, 2012;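 active = inhibition of the luminescence signal of 40% or more relative to plate controls, in a single-dose primary screen at 18.75 µM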
Hits are given with their value; n = inactive; u = inconclusive; x = no result shown.

SMILES | LGR2 antag | KKLEB cytotox | CF NFkB inh | iPSC survival up | TWEAK Fn14 block | HIF-2a block
COc1cc2[nH]c(C(=O)Nc3ccc4c(c3)OCCO4)cc2c(OC)c1OC | n | n | n | n | 71 | n
CCS(=O)(=O)N1CCN(c2ccc(C(=O)NC34CC5CC(CC(C5)C3)C4)cc2[N+](=O)[O-])CC1 | n | n | n | n | n | n
CN(C)Cc1cn(CC[C@H]2CC[C@@H](NC(=O)Nc3ccccc3F)[C@H](CO)O2)nn1 | n | x | x | x | x | x
CCOc1cc(/C=C2\C(=O)ON=C2c2ccccc2)cc(Br)c1O | n | n | n | n | n | 78.7
Cc1cc(C(=O)COC(=O)CNC(=O)c2ccccc2)c(C)n1CC1CCCO1 (stereo not drawn) | n | n | n | n | 60 | n
C[C@@H]1CN([C@H](C)CO)S(=O)(=O)c2ccc(C#CC3(O)CCCC3)cc2O[C@@H]1CN(C)C(=O)c1ccccc1 | n | x | x | x | x | x
CCOC(=O)CSc1nnc(NC(=O)c2ccc3c(c2)OCO3)s1 | n | n | n | n | n | 53.8
COc1ccc(Cc2ccccc2C(=O)O)cc1 | n | n | n | n | n | n
CC(C)(C)c1ccc(-c2cc(-c3ccccc3O)[nH]n2)cc1 | n | n | n | n | 85 | n
CC(C)N1CCc2c(sc(NC(=O)c3ccc4ccccc4c3)c2C(N)=O)C1 | n | n | n | n | n | n
Oc1cccc2c(NC(=S)Nc3ccc(OC(F)F)cc3)cccc12 | n | n | n | n | 91 | n
S=C(N/N=C/c1ccc2ncccc2c1)Nc1cccnc1 | u | n | n | n | 56 | n
O=C(Nc1ccc2c(c1)OCO2)N[C@H]1CC[C@H](CC(=O)N2CCN(c3ccccc3)CC2)O[C@H]1CO | n | x | x | x | x | x
C[C@@H]1CN([C@@H](C)CO)C(=O)Cc2cc(NC(=O)CCN3CCOCC3)ccc2O[C@H]1CN(C)CC1CCCCC1 | n | x | x | x | x | x
CCOC(=O)c1c(C)oc2c1c1c(c3ccccc32)OCN(Cc2cccnc2)C1 | x | n | n | n | n | n
O=C(c1cnc2ccc3ccccc3c2c1)c1cc(F)ccc1O | n | n | n | n | 64.3 | n
Cc1cc(-c2nn3c(C)nnc3s2)ccc1NC(=O)C(C)(C)C | x | n | n | n | 52.2 | n
O=C([C@H]1[C@H](CO)[C@H]2Cn3c(ccc(C4=CCCC4)c3=O)[C@H]2N1Cc1nccs1)N1CCCCC1 | n | x | x | x | x | x
CCn1cc(S(=O)(=O)NCc2ccc3c(c2)OCO3)cn1 | n | n | n | n | n | n
CO[C@H](CN(C)C(=O)c1ccccc1F)[C@@H](C)CN([C@@H](C)CO)S(=O)(=O)c1ccc(Cl)cc1 | n | x | x | x | x | x
O=C(NCCC1=CCCCC1)C1CCN(C(=O)Nc2ccccc2)CC1 | x | n | n | n | 110 | n
CCN(CC)c1ccc(/C=N/Nc2nc3ccccc3[nH]2)cc1 | n | n | n | n | 95.4 | n
COc1ccc(/C=N/N2C(=O)CSC2=S)cc1 | x | n | n | n | n | n
Nc1nc(-c2ccco2)c(-c2ccco2)s1 | x | n | n | n | n | n
COCCn1c(C)cc(C(=O)COC(=O)CNC(=O)c2ccccc2)c1C | n | n | n | n | 63 | n
SMILES | LGR2 antag | KKLEB cytotox | CF NFkB inh | iPSC survival up | TWEAK Fn14 block | HIF-2a block
CC(=O)N[C@@H]1C=C[C@H](CC(=O)NCc2ccc(Cl)cc2)O[C@H]1CO | n | x | x | x | x | x
O=C1NC(=S)S/C1=C\C=C\c1ccc([N+](=O)[O-])o1 | n | n | 93.2 | n | 50.1 | 82.3
O=C(Nc1cccc([N+](=O)[O-])c1)c1ccc([N+](=O)[O-])o1 | n | n | 70 | n | n | n
COc1ccc2c3c(n(C)c2c1)[C@@H](CO)N(C(=O)CC1CC1)CC31CN(Cc2nccs2)C1 | n | x | x | x | x | x
O=C1c2ccccc2C(=O)N1Cc1nn2c(-c3ccc(Cl)cc3)nnc2s1 | x | n | n | n | n | n
CCOC(=O)c1ccccc1NC(=O)COC(=O)C1CC(=O)N(c2ccc3c(c2)OCCO3)C1 (stereo not drawn) | n | n | n | n | n | n
Cc1cc(C)n(S(=O)(=O)c2ccc(F)cc2)n1 | n | n | n | n | 73 | n
COc1ccc(C(=O)c2sc(Nc3ccccc3)nc2N)cc1OC | n | n | n | n | 54 | n
COc1ccc(N2C(=O)C(Cl)=C(Oc3cccc(OC)c3)C2=O)cc1 | x | n | n | n | n | 93
CC1CC2(CCCC2)Nc2ccc(F)cc21 (stereo not drawn) | n | n | n | n | n | n
CC(C)(C)c1ccc(-c2noc(CNC(=O)c3ccco3)n2)cc1 | n | n | n | n | n | n
CN(C(=O)c1cccc(NC(=O)Cc2ccc(NC(=O)C3CCCN(C(=O)CCc4ccccc4)C3)cc2)c1)C1CCCC1 (stereo not drawn) | n | n | n | n | 53.4 | n
CCOC(=O)c1sc(N(Cc2ccccc2)C(=O)CCl)nc1C | n | n | 65 | n | n | n
O=C(NC1CC1)C1=C[C@H](C2CCCCC2)C[C@H](OCCCCO)O1 | n | n | n | n | n | n
COCC(=O)N(C)C[C@@H]1Oc2cc(-c3cccnc3)ccc2S(=O)(=O)N([C@H](C)CO)C[C@H]1C | n | x | x | x | x | x
CC(=O)Nc1ccc(NC(=O)c2ccc(N(Cc3ccccc3C)S(C)(=O)=O)cc2)cc1 | n | n | n | n | 86 | n
COc1ccc(/C=N/NC(=O)c2[nH]c3ccc(Br)cc3c2-c2ccccc2)c(C(=O)O)c1OC | n | n | n | n | n | n
Clc1ccccc1-c1nnc2sc(-c3ccncc3)nn12 | n | n | n | n | n | n
C[C@@H]1CN([C@H](C)CO)C(=O)c2cc(-c3cccc(F)c3)cnc2O[C@@H]1CN(C)C(=O)C1CCC1 | n | x | x | x | x | x
CCc1ccc(-c2nc(NC(=O)c3ccc(OCC(=O)Nc4ccc(F)cc4)c(OC)c3)sc2C)cc1 | n | n | n | n | n | n
CCCn1c(SCC(=O)Nc2cccc(S(=O)(=O)NC3=NCCCCC3)c2)nc2ccccc2c1=O | n | n | n | n | 78 | n
CCCN(C)C[C@H]1OCCCC[C@H](C)Oc2ccc(NS(=O)(=O)c3cn(C)cn3)cc2C(=O)N([C@H](C)CO)C[C@H]1C | n | x | x | x | x | x
CN(C)/C=N/C(=S)Nc1ccccc1F | x | n | n | n | 74 | n
COc1ccc2nc(Nc3nc(C)c(C(C)=O)s3)sc2c1 | x | n | n | n | 64 | n
